Most compounds without a hit are left out; they make up all but 7.3% or so of the library.
SMN2 splice up = increases expression of the SMN2 splice variant; HEK293 SMN2-luciferase splicing reporter, luminescence, 30-36 h; Potency, µM (titrated, usually from 46.1 µM), without a hit: at the highest dose activity change, positive = activation, actives largely listed as activators; 2.8% of 210,000 active; further: % of control where 0% means no effect; nearly all actives have a fitted effect of over 55% in size
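qHTS luciferase splicing reporter: luminescence rises when SMN2 exon 7 is included in transfected HEK293 cells. Compound exposure lasted 30-36 h at 37C, with 4.5 mM final sodium butyrate as control, followed by a ONE-Glo read.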
Rab9 promoter act = activators of Rab9 promoter; Huh7 Rab9 promoter-luciferase reporter, luminescence, 24 h; Potency, µM (titrated, usually from 9.22 µM), for the others: at the highest dose activation, negative = inhibition, usual class: activators; 2.8% of 320,000 active; further: % of control where 0% means no effect; nearly all actives have a fitted effect of over 60% in size
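Huh7 cells stably carrying a Rab9 promoter-luciferase reporter, 1500 cells per well in OP-MEM I with 10% FBS, treated with compound 24 hours at 37C. Luciferase activity read by luminescence after 10 minutes with Amplite reagent.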
NPC1 prom act = activates the NPC1 promoter | Huh7 NPC1 promoter luciferase reporter, 24 h | Potency, µM (highest dose often 9.22 µM), for inactives: top-dose activation, actives largely listed as activators | 2.4% of 320,000 active | AID 485313; further: % of control where 0% means no effect; nearly all actives have a fitted effect of over 60% in size
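Luminescence from an NPC1 promoter-driven luciferase reporter in stably transfected Huh7 cells was measured after 24 h compound treatment at 37 °C, followed by 10 min ambient incubation with luciferase detection reagent.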
ELG1 genotox = genotoxicity induction in ELG1-luciferase HEK293T cells. Potency, µM (highest dose often 46 µM), without a hit: top-dose activity change, positive = activation, usual class: activators. 1.3% of 330,000 active. HEK293T ELG1-luciferase reporter, luminescence, 16 h; further: % of control where 0% means no effect; nearly all actives have a fitted effect of over 60% in size
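Luminescence read-out: rising ELG1-luciferase signal, reflecting elevated ELG1 protein under genetic stress, flags genotoxic compounds. Cells were treated for 16 hr at 37 °C before ONE-Glo detection.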
FLuc counter = counter-screen for miR-21 project: firefly luciferase inhibitors or activators; P08659; purified FLuc, Km substrates, luminescence inhibition; Potency, µM (highest dose often 57.5 µM), without a hit: at the highest dose activity change, negative = inhibition, hits mostly inhibitors; 6.9% of 360,000 active;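 further: plate controls were vehicle for no effect and reference inhibitor for full effect; nearly all actives have a fitted effect of over 55% in size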
Target sequence (P08659 whole entry, looked up): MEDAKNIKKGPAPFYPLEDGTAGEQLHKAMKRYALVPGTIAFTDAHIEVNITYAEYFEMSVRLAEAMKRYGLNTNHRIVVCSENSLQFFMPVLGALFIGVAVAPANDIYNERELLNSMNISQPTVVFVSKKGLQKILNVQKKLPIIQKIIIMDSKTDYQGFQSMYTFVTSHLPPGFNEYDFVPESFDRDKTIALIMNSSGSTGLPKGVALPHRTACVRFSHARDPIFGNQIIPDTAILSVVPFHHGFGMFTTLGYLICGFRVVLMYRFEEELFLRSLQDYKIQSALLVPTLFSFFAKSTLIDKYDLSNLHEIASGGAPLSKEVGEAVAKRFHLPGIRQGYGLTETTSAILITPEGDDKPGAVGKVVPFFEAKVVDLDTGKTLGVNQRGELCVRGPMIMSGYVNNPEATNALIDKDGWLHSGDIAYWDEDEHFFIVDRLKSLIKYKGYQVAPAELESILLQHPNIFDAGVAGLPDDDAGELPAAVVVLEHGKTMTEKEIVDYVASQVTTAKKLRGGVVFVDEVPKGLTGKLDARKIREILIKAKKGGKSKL
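Biochemical qHTS of compounds, final roughly 60 µM downward over six points, against 10 nM purified firefly luciferase using Km concentrations of substrates (10 uM D-luciferin, 10 uM ATP) in Tris acetate pH 7.5 buffer; luminescence output.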
Luc counter = blocks Kinase-Glo luciferase, a counter-screen artifact; Potency, µM (doses to about 38.3 µM), for the others: at the top dose activity change, negative = inhibition, usual class: inhibitors; AID 1379; 0.28% of 200,000 active; Kinase-Glo luciferase, ATP luminescence, 8 min; further: on the % scale 0 is the no-effect control and ±100 the full control effect; nearly all actives have a fitted effect of over 60% in size
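Substrate mix (final 50 mM imidazole pH 7.2, 50 mM KCl, 7 mM MgCl2, 10 uM ATP, 0.01% Tween 20, 0.05% BSA) plus pin-tool compound, then Kinase-Glo detection mix; 8 min ambient, luminescence read.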
* = called active by the depositor; ? = inconclusive; · = not tested or not shown. The call rests on the fitted dose curve; in most records, active means well fitted curve in the direction sought with a large enough effect; inconclusive means small, poorly fitted or top-dose-only effect, or another doubt; inactive means no such curve, though single readings can be large; an effect the other way counts as inactive or inconclusive. Potency means the concentration at half of the fitted maximal effect.

SMILES	SMN2 splice up	Rab9 promoter act	NPC1 prom act	ELG1 genotox	FLuc counter	Luc counter
O=C(N/C=C/c1ccccc1)Nc1ccc(Cl)cc1	?	4.5µM*	3.5µM*	?	6.7µM*	2%
CC(C)N1C(=O)CCC1C(=O)N1CCN(c2ccc(F)cc2)CC1 (centres undefined)	·	-9%	1%	-1%	0%	·
CC(C)NC(=O)c1cc2c(=O)n3ccccc3nc2s1	·	0%	2%	-1%	-1%	·
Cc1ccc2nc(CSc3nc(C)ccc3C#N)[nH]c2c1	2.5µM*	0.56µM*	?	11%	0.54µM*	-18%
CS(=O)(=O)c1ccccc1C(=O)Nc1nc2ccccc2[nH]1	·	2%	-4%	1%	-3%	·
CCOc1ccc(CCNC(=O)COC(=O)c2cccc(N(C)C)c2)cc1OCC	·	1.6µM*	4µM*	1.8µM*	-13%	·
CC(C)CCNC(=O)c1ccc(-c2ccccc2)cc1	7.9µM*	3.5µM*	?	?	9.5µM*	-3%
COc1ccc(NC(=S)NC(=O)C2CCC2)cc1	·	4.5µM*	?	?	17µM*	·
Nc1c(S(=O)(=O)c2ccccc2)nnn1-c1ccccc1	7%	-1%	-2%	2%	2%	0%
COc1ccc(CCNC(=O)Cn2nnc(C(=O)Nc3ccc(Br)cc3)c2N)cc1OC	·	-7%	-1%	-3%	9.5µM*	·
Cc1c(C(=O)NC2CCCCC2C)oc2ccccc12 (centres undefined)	·	5%	-1%	-17%	13µM*	·
CCNC(=O)C1CCCN(c2nn3cc(-c4ccc(C)cc4)nc3s2)C1 (centres undefined)	·	·	·	·	1.2µM*	·
O=C(NC1(C(F)(F)F)C(=O)Nc2c1c(=O)[nH]c(=O)n2-c1ccccc1)c1cccnc1 (centres undefined)	21%	-2%	-2%	0%	5%	-7%
COc1ccccc1NC(=O)/C=C1\NC(=O)CS1	22%	1%	-2%	5%	-15%	-23%
COc1cc2c(cc1NC(=O)c1ccncc1)oc1ccccc12	-8%	25%	27%	?	?	1%
N#CC1=C(N)NC(SCc2ccccc2)=C(C#N)C12CCCCC2	-23%	7%	-2%	-6%	-3%	5%
O=C(Cc1cn2ccsc2n1)OCc1ccccc1	23%	15%	8%	?	-28%	-2%
c1ccc(Oc2cc(-n3cccn3)ncn2)cc1	22µM*	3.2µM*	?	8.2µM*	12µM*	-14%
CCOC(=O)Cc1csc(NC(=O)c2cc(C)cc(C)c2)n1	-10%	-8%	-2%	-6%	-18%	-3%
COc1ccc(-c2nc(-c3ccc(Br)o3)no2)cc1	10µM*	0.45µM*	0.63µM*	1.2µM*	0.95µM*	-6%
Cc1cccc(-n2c(CCN3C(=O)c4ccccc4C3=O)nc3ccccc3c2=O)n1	2%	-2%	6%	-4%	-1%	1%
Cc1ccc(-c2csc(NC(=S)NC(=O)c3cc4ccccc4o3)n2)cc1	?	28%	25%	17%	-2%	-2%
c1ccc(-c2nnc(SCCC3OCCCO3)o2)cc1	11µM*	2.5µM*	2.5µM*	?	15µM*	-9%
C=CCn1c(Cc2cccs2)nnc1SCC(=O)Nc1ccc(C(=O)OCC)cc1	7%	11%	0%	-9%	-21%	1%
O=C(Nc1ccc([N+](=O)[O-])cn1)c1cccnc1	·	-6%	0%	2%	-3%	·
SMILES	SMN2 splice up	Rab9 promoter act	NPC1 prom act	ELG1 genotox	FLuc counter	Luc counter
COc1ccc(C(=O)N/N=C/c2ccc(OC)c(COc3ccccc3)c2)cc1	·	1%	1%	3%	-1%	·
CN(C)c1ccc(C(=N)c2ccc(N(C)C)cc2)cc1	13%	·	·	·	·	·
Cc1ccc(C(=O)CNc2ccccc2)cc1	·	24%	19%	?	9.5µM*	·
Oc1nc(Nc2cccc(Cl)c2)sc1/C=C1\C=Nc2ccccc21	·	8%	8%	-4%	?	·
CCn1ccc(C(=O)Oc2ccc(C(C)C)cc2)n1	1%	-3%	0%	?	2.7µM*	0%
Cc1c(C=O)c2cc(OCc3ccccc3)ccc2n1C	·	4µM*	?	?	15µM*	·
CCOC(=O)C(=O)Nc1cc(C)on1	·	1.6µM*	2.8µM*	?	1.7µM*	13µM*
CC(C)NC(=O)c1cc(-c2cccs2)on1	13µM*	2.8µM*	3.2µM*	4.5µM*	15µM*	-4%
Cc1ncc([N+](=O)[O-])n1CCOC(=O)c1ccccc1	6%	3%	1%	0%	-8%	-1%
O=C(O)Cc1sc(Nc2ccc(F)cc2)nc1-c1cccs1	·	?	26%	29%	17µM*	-1%
Cc1cc(=O)n(CC(=O)O)c2ccccc12	·	2%	-4%	2%	-2%	-4%
O=c1oc2ccccc2c(Nc2cc3ccccc3cc2O)c1[N+](=O)[O-]	·	?	?	7%	12µM*	-14%
CCOc1ccccc1C(=O)Nc1cc(-c2nc3cccnc3s2)ccc1C	·	·	·	·	9.5µM*	·
O=C(c1cc(Cl)c(=O)n(Cc2ccccc2)c1)N1CCOCC1	20%	-4%	-2%	1%	1%	0%
CCc1ccc(-c2nc(CS(=O)CC(=O)O)c(C)o2)cc1 (centres undefined)	·	?	24%	?	21µM*	·
COc1ccc(/C=N/n2c(=S)n(C)c3ccccc32)cc1OC	-30%	-3%	1%	3%	?	-1%
COc1ccc2oc(=O)c(C(=O)Nc3ccc(C(=O)O)cc3)cc2c1	-1%	·	·	·	6.7µM*	·
COc1ccc(NC(=O)Nc2ccccc2F)c(C)c1	·	?	24%	7%	-9%	5%
CC(=O)c1ccc(OCC(=O)Nc2ccc3nc(C)sc3c2)cc1	5%	2%	-9%	0%	-12%	1%
COc1cccc(NC(=O)CSc2ncc(S(=O)(=O)c3ccc(C)c(C)c3)c(=O)[nH]2)c1	-1%	·	·	·	?	·
CC(C1CC1)N(Cc1ccccc1)C(=S)Nc1ccccc1Cl (centres undefined)	-38%	1%	-8%	-4%	6%	-1%
O=C1CC(c2ccccc2)Cc2nc(NCc3ccco3)ncc21 (centres undefined)	-12%	-6%	-1%	-17%	1%	0%
CCOC(=O)C1(Cc2cccc(OC)c2)CCN(Cc2cccnc2)CC1	·	14%	-2%	?	5.4µM*	-6%
O=C(Nc1ccc(CN2CCOCC2)cc1)c1cccs1	13µM*	3.2µM*	?	?	12µM*	-3%

Screening results (PubChem)
